# Data as given in PubChem BioAssay (NCI).
# About 83,000 compounds went through this panel and 20% of them were active in at least one assay; those are over-represented in the sample as a whole.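 Results are percent growth after 48 hours of single-concentration exposure. 100 means growth as in untreated cells, lower positive values show inhibition; negative values down to -100 show cell death.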 Unmarked numbers belong to inactive results. Active and inactive are the calls of the source. Rule for the calls: active = growth percent below 10; inactive = the rest.
# Test system: HL-60(TB) leukemia
# Assay: NCI-60 one-dose screen, 48 h (100 = growth as untreated, 0 = no growth, -100 = all killed)
# Conditions: 10 µM unless noted
row,Compound,growth
1,CCCCCCCCCCCCCCCCNCCC[C@@H](C)[C@H]1CC[C@H]2[C@@H]3[C@H](OCCCN)C[C@@H]4C[C@H](OCCCN)CC[C@]4(C)[C@H]3C[C@H](OCCCN)[C@]12C,4.5% (active)
2,COc1cc2nc(-c3cccc4cccnc34)nc(NC3CCN(Cc4ccccc4)CC3)c2cc1OC,-63.4% (active)
3,COc1cc(F)c(/C=C/c2cc(/C=C/c3cc(OC)c(OC)cc3F)on2)cc1OC,85.2%
4,O=C1Nc2ccccc2/C1=C/c1ccc[nH]1,103%
5,CCOC(=O)CC1CSC(N/N=C/c2ccc(F)c(Br)c2)=N1 (configuration not stated),93.6%
6,CN(C)CCCOc1ccc(NC2=C(Cl)C(=O)C(Nc3ccc(OCCCN(C)C)cc3)=C(Cl)C2=O)cc1,-39.9% (active)
7,Cl[C@@H]1CCO[C@H](c2cc3ccccc3c3ccccc23)C1,92.9%
8,CC(=O)c1ccc2c(ccc3ccccc32)c1,90.6%
9,CCNCC(=O)Nc1ccc(C(=O)OCC)cc1,88.6%
10,COc1ccccc1/C=C1\COc2ccc(-c3ccccc3)cc2C1=O,-47.8% (active)
11,COc1cc(/C=C2\C(=O)N(c3c(Cl)cccc3Cl)c3ccccc32)cc(OC)c1O,-6.44% (active)
12,O=C(CC1(O)C(=O)Nc2c(Cl)ccc(Cl)c21)c1ccc(Cl)cc1Cl (configuration not stated),80.8%
13,Cc1ccc(N2C(=O)CCC2=O)cc1,104%
14,Fc1cccc(COc2ccc(Nc3ncnc4onc(-c5ccccc5)c34)cc2)c1,7.34% (active)
15,COc1cc(/C=C2\CN(S(=O)(=O)c3ccc(C)cc3)C/C(=C\c3cc(CN4CCCC4)c(O)c(OC)c3)C2=O)cc(CN2CCCC2)c1O,-33.6% (active)
16,COc1ccccc1-c1ccc2c(N)c(C(=O)c3ccc4c(c3)OCO4)sc2n1,37%
17,Fc1ccc(Nc2nnc(-c3ccc(Cl)cc3)o2)cc1,91.4%
18,CCCC1Cc2cc(-n3nc(C)c4c3CC(C)(C)CC4=O)cc(NC3CCC(O)CC3)c2C(=O)N1 (configuration not stated),-8.17% (active)
19,CCC1=CC2CN(C1)Cc1c([nH]c3ccccc13)[C@@](C(=O)OC)(c1cc3c(cc1OC)N(C)[C@H]1[C@@](O)(C(=O)OC)[C@H](OC(C)=O)[C@]4(CC)C=CCN5CC[C@]31[C@@H]54)C2 (some centres not stated),-15.6% (active)

row,Compound,growth
1,O=C1Nc2ccccc2/C1=N/c1nc(-c2ccc(Cl)cc2)cs1,7.82% (active)
2,CC(=O)O.[In],93.4%
3,COc1ccc(C2(O)CCCCC2)cc1,95.6%
4,O=C1CC23OC(C(O)c4ccccc4N12)C1C(c2ccccc2)=NOC13 (configuration not stated),8.01% (active)
5,O=[N+]([O-])c1ccc2[nH]c(=S)n(/C=C(/c3ccc(Cl)cc3Cl)S(=O)(=O)Cc3ccc(Cl)cc3Cl)c2c1,101%
6,Nc1nc(N)c2cc(Sc3cccc(C(F)(F)F)c3)ccc2n1,24.6%
7,COc1cc(/C(C)=C(\c2ccc(Cl)cc2)c2ccc(OCCN3CCCC3)cc2)ccc1F,38.4%
8,N#Cc1c(N)nc2c(c(-c3ccc(Cl)cc3)nn2-c2ccccc2)c1C#N,98.9% [100 µM]
9,CC(C)(C)CC(C)(C)NCc1cc(C(C)(C)C)cc(CNC(C)(C)CC(C)(C)C)c1O,-33.8% (active)
10,Cc1c(O)c(=O)ccn1-c1nc2ccccc2s1,98.3%
11,CCN(CC)CCCCCCNc1cc(OC)c(Cl)c2cccnc12,119%
12,C=C1CC[C@@H]2[C@](C)(COC(C)=O)[C@H](OC(C)=O)CC[C@@]2(C)[C@@H]1CC(Nc1ccc(S(=O)(=O)Nc2nc(C)cc(C)n2)cc1)C1=CCOC1=O (some centres not stated),21.7%
13,Cc1nn(-c2ccccc2)nc1C(=O)Nc1ccccc1C(=O)NCC1CC1,95.8%
14,Cc1ccc(CN2CCC(C(=O)Nc3ccc(-c4cc5ccccc5[nH]4)cc3)CC2)o1,13.7%
15,COc1ccc(C(C)=O)c(OC)c1,115%
16,NC[C@@H]1CCN(c2cc3c(cc2F)c(=O)n(N)c(=O)n3Cc2ccc(-c3ccccc3)cc2)C1,90.4%
17,COc1ccc(NC(=O)c2sc3nc(C)c(C(C)=O)cc3c2N)cc1,94%
18,CC[C@H](Nc1ncnc2nc[nH]c12)c1nc2cccc(NCc3ccc(C(=O)NO)nc3)c2c(=O)n1-c1ccccc1,17.8%
